According to the supplement of paper PMC10849652:
The full data set covers some 7,900 targets. This sample favours those with a hit. About 0.6% of all pairs of compound and target were hits.

Experiments:
Experiment in all cases: log2 fold change, soluble protein after heating vs DMSO (PISA); higher = thermal stabilisation; K562 cells, 10 uM, 30 min; active = over 0.2 and 3.5 SD of the protein, either way, in both replicates (recomputed)
[1] = compound: CS(=O)(=O)c1ccc(-c2cnc(N)c(C(=O)Nc3ccccc3)n2)cc1
Procedure, shortened: (§1)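 Quantification of soluble protein used TMTpro 16plex LC-MS/MS, with channel sums equalised. Samples were the supernatant after 21,000xg for 90 min of pooled aliquots from K562 cells (2×10^6 cells/mL) treated with 10 μM compound for 30 min, heated for 3 min over 48°C-58°C, and extracted in PBS with 0.5% NP-40 at 4°C. Values, from duplicates, describe thermal stability against control samples on a log2 fold-change scale.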

[2] = compound: C[C@@H](Oc1cc(-c2cnn(C3CCNCC3)c2)cnc1N)c1c(Cl)ccc(F)c1Cl [crizotinib]
Procedure, shortened: as §1

[3] = compound: C[C@@H]1COCCN1C2=NC(=NC(=C2)C3(CC3)S(=O)(=O)C)C4=C5C=CNC5=CC=C4
Procedure, shortened: as §1

[4] = compound: C[C@H](C1=CC=C(C=C1)C(=O)NC2=C3C=CNC3=NC=C2)N
Procedure, shortened: as §1

[5] = compound: C[C@H](Nc1ncnc2nc[nH]c12)c1cc2cccc(Cl)c2c(=O)n1-c1ccccc1 [duvelisib]
Procedure, shortened: as §1

[6] = compound: Cc1cc(Nc2cc(CN3CCOCC3)c3nc(C)c(Cc4ccc(Cl)cc4F)n3n2)n[nH]1 [gandotinib]
Procedure, shortened: as §1

[7] = compound: Cc1cc(Nc2cc(N3CCN(C)CC3)nc(Sc3ccc(NC(=O)C4CC4)cc3)n2)n[nH]1 [tozasertib]
Procedure, shortened: as §1

[8] = compound: Cc1cc(SCc2sc(-c3ccc(C(F)(F)F)cc3)nc2C)ccc1OCC(=O)O
Procedure, shortened: as §1

[9] = compound: Cc1ccc(-n2nc(C(C)(C)C)cc2NC(=O)Nc2ccc(OCCN3CCOCC3)c3ccccc23)cc1 [doramapimod]
Procedure, shortened: as §1

[10] = compound: Cc1ccc(C(=O)N(CCCN)[C@@H](c2nc3cc(Cl)ccc3c(=O)n2Cc2ccccc2)C(C)C)cc1 [ispinesib]
Procedure, shortened: as §1

Measured: log2 fold change

TARS2 (UniProt Q9BW92)
inactive: [1] 0.022 | [2] 0.024 | [3] 0.094 | [4] -0.002 | [5] 0.049 | [6] -0.173 | [7] 0.057 | [8] 0.009 | [9] 0.015 | [10] -0.094

TANK (UniProt Q92844)
inactive: [1] -0.032 | [2] 0.287 | [3] -0.021 | [4] 0.069 | [5] 0.038 | [6] 0.135 | [7] 0.112 | [8] 0.091 | [9] -0.015 | [10] -0.064

SLC35B1 isoform 2 (UniProt P78383)
UniProt P78383, sequence (P78383 whole entry, looked up): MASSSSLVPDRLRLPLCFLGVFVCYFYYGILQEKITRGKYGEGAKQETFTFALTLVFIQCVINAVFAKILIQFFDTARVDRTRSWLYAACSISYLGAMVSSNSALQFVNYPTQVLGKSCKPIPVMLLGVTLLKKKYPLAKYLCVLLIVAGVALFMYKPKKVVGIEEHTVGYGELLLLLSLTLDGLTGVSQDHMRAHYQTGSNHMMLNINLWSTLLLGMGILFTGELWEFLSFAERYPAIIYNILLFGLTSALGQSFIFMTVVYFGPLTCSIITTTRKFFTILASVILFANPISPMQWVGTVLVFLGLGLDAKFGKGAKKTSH
active: [4] -0.535
inactive: [1] 0.049 | [2] -0.053 | [3] -0.042 | [5] 0.171 | [7] 0.075 | [8] 0 | [9] -0.061 | [10] -0.043

STRN (UniProt O43815)
inactive: [1] 0.016 | [2] 0.068 | [3] -0.004 | [4] -0.125 | [5] 0.046 | [6] -0.048 | [7] 0.048 | [8] 0.076 | [9] -0.018 | [10] 0.198

SSRP1 (UniProt Q08945)
inactive: [1] -0.024 | [2] -0.018 | [3] 0.144 | [4] -0.088 | [5] 0.029 | [6] -0.029 | [7] 0.087 | [8] 0.072 | [9] -0.027 | [10] 0.048

SLC35B4 (UniProt Q969S0)
UniProt Q969S0, sequence (Q969S0 whole entry, looked up): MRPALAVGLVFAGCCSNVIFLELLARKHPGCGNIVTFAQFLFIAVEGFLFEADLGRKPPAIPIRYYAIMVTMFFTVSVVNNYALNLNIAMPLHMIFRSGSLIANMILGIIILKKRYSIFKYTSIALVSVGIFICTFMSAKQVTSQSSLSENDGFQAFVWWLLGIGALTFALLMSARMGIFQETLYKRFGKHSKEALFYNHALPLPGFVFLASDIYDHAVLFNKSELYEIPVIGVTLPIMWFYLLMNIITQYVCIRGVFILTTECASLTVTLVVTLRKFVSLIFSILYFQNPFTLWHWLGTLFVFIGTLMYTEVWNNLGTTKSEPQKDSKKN
inactive: [1] 0.016 | [2] 0.256 | [3] 0.048 | [7] 0.063 | [9] 0.038

SLK isoform 2 (UniProt Q9H2G2)
inactive: [1] 0.016 | [2] -0.068 | [3] 0.07 | [4] 0.014 | [5] 0.072 | [6] 0.102 | [7] -0.225 | [8] 0.052 | [9] -0.118 | [10] 0.021

TAOK2 (UniProt Q9UL54)
inactive: [2] 0.157 | [3] -0.108 | [6] -0.045 | [7] -0.02 | [9] -0.036 | [10] 0.035

SSB (UniProt E7ERC4)
inactive: [5] 0.399 | [6] -0.352 | [8] 0.337

TCOF1 isoform 3 (UniProt Q13428)
inactive: [1] -0.103 | [3] 0.542 | [6] -0.166 | [7] 0.073 | [10] -0.185

TIMM10B (UniProt Q9Y5J6)
inactive: [1] 0.107 | [3] 0.129 | [4] 0.031 | [5] 0.308 | [6] 0.087 | [7] -0.114 | [8] -0.161 | [10] 0.077

TM7SF2 (UniProt O76062)
UniProt O76062, sequence (O76062 whole entry, looked up): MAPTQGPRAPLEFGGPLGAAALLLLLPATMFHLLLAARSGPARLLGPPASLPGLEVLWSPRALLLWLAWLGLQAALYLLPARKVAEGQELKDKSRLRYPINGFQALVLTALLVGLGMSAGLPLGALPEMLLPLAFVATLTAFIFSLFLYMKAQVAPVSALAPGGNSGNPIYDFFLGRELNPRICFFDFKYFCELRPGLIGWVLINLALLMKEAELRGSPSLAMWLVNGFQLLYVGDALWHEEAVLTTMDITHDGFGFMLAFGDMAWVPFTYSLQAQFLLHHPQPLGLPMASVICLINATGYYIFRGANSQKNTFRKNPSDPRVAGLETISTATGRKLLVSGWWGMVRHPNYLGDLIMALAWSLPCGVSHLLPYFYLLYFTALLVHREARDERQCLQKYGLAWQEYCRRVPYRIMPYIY
inactive: [1] -0.044 | [4] 0.028 | [5] -0.075 | [8] 0.028 | [10] -0.451

SNX15 (UniProt Q9NRS6)
inactive: [1] 0.064 | [2] 0.002 | [4] 0.153 | [5] -0.012 | [6] -0.061 | [7] 0.063 | [8] -0.043 | [9] 0.136 | [10] -0.132

TACC2 (UniProt O95359)
inactive: [1] -0.045 | [4] -0.013 | [5] 0.058 | [6] -0.154 | [7] 0.056 | [8] -0.005 | [10] 0.145

THAP9 (UniProt Q9H5L6)
inactive: [2] -0.004 | [4] -0.105 | [5] 0.168 | [8] -0.245 | [9] 0.041 | [10] -0.21

SLC35F6 (UniProt Q8N357)
inactive: [1] -0.247 | [3] 0.021 | [4] 0.076 | [5] -0.049 | [7] 0.034 | [8] -0.219 | [10] -0.083

TBC1D2 (UniProt Q9BYX2)
inactive: [3] 0.064 | [6] -0.04

SLC9A6 isoform 3 (UniProt Q92581)
inactive: [4] -0.018 | [5] -0.001 | [7] -0.126 | [8] -0.137

SMPD4 isoform 2 (UniProt Q9NXE4)
inactive: [2] -0.21 | [4] -0.061 | [5] 0.069 | [6] -0.263 | [7] -0.163 | [8] 0.09 | [9] 0.027

SRCAP (UniProt Q6ZRS2)
UniProt Q6ZRS2, sequence (Q6ZRS2 whole entry, looked up): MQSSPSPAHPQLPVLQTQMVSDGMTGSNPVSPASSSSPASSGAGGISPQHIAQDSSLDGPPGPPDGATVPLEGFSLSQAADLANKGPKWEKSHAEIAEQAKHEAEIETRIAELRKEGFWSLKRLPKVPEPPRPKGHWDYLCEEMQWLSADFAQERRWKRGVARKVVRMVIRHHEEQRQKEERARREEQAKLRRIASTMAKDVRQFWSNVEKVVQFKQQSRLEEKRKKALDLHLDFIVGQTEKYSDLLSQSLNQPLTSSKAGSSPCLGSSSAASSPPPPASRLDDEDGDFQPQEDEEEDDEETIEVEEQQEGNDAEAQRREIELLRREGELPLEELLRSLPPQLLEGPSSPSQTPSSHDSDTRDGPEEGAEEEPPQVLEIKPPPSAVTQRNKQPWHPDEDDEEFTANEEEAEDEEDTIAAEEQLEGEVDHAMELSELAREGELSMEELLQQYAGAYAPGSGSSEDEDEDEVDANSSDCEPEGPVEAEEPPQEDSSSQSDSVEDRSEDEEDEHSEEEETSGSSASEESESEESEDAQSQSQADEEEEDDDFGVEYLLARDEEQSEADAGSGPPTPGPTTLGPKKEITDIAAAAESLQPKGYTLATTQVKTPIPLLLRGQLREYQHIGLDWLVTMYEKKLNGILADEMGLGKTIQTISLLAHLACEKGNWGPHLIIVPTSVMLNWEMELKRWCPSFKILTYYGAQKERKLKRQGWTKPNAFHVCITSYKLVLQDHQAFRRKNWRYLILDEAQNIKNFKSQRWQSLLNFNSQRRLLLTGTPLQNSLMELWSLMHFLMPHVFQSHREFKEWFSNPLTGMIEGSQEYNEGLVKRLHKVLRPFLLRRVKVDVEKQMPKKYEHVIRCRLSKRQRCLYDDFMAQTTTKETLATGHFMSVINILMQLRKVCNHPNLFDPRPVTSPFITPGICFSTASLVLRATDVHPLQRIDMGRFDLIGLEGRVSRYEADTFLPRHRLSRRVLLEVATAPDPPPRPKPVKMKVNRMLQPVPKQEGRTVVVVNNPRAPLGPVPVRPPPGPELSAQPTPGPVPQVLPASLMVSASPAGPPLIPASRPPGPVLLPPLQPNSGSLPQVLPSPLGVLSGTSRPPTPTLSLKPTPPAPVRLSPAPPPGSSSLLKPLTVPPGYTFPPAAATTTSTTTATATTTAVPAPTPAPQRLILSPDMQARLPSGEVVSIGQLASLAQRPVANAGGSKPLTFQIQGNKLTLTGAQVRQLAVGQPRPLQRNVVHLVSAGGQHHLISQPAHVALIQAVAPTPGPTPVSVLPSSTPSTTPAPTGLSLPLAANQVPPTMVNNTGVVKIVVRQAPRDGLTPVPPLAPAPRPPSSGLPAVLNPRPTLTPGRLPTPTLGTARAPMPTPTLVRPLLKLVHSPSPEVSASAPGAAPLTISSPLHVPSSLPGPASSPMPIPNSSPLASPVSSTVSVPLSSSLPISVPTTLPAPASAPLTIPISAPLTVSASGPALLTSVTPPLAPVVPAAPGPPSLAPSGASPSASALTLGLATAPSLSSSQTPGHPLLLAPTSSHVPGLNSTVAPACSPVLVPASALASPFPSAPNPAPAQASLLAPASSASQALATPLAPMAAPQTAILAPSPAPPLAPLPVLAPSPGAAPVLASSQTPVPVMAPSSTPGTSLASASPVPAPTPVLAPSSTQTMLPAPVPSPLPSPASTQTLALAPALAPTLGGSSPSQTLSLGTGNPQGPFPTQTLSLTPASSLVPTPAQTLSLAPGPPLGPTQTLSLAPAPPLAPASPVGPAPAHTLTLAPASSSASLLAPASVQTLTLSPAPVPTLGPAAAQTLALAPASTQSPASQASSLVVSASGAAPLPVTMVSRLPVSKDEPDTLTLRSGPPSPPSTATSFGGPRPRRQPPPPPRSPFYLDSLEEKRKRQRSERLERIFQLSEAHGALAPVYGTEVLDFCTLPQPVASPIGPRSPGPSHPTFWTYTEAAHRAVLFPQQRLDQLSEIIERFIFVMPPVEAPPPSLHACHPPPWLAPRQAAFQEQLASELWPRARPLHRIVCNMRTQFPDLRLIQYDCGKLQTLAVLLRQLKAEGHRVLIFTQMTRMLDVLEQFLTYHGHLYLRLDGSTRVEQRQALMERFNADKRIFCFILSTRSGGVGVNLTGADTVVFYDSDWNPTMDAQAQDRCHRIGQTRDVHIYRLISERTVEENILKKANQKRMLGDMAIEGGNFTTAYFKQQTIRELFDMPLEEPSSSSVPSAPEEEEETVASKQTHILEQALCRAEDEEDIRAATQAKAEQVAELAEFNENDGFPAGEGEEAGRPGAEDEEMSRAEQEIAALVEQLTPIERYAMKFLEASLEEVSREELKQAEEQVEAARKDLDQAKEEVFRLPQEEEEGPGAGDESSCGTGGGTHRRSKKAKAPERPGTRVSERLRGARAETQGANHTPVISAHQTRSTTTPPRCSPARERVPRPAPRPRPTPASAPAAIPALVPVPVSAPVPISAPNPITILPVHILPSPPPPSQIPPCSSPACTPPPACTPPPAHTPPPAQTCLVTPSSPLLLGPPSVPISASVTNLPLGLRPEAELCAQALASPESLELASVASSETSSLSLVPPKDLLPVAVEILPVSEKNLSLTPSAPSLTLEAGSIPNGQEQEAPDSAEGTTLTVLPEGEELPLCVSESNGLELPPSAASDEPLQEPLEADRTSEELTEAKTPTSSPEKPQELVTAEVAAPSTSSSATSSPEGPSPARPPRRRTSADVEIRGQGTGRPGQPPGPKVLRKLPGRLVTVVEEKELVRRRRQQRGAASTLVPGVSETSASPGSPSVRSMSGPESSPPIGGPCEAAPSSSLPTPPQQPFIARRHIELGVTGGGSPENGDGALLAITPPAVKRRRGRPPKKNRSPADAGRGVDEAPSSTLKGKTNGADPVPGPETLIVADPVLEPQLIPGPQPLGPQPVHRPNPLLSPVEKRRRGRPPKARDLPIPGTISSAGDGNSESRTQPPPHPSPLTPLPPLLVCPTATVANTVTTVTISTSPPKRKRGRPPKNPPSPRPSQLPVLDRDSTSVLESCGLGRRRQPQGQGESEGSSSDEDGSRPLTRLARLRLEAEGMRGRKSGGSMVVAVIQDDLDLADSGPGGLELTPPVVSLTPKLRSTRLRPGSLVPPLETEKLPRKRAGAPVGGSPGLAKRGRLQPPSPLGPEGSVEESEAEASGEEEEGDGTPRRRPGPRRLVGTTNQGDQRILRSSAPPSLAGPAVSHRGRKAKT
inactive: [1] -0.015 | [2] -0.276 | [4] -0.111 | [5] 0.039 | [6] -0.069 | [7] 0.064 | [8] -0.035 | [9] 0.051 | [10] 0

TAF6L (UniProt Q9Y6J9)
inactive: [1] -0.035 | [4] 0.058 | [5] 0.246 | [6] -0.08 | [7] 0.115 | [8] -0.121 | [10] -0.045

TC2N (UniProt Q8N9U0)
inactive: [5] 0.256 | [7] -0.095 | [8] -0.072 | [10] -0.071

TDP1 (UniProt Q9NUW8)
inactive: [4] 0.145

SP2 (UniProt Q02086)
inactive: [1] -0.14 | [2] 0.083 | [5] -0.08 | [8] 0.125 | [9] -0.06

SLC39A1 (UniProt Q9NY26)
inactive: [4] 0.023 | [6] -0.137

TENT5C (UniProt Q5VWP2)
UniProt Q5VWP2, sequence (Q5VWP2 whole entry, looked up): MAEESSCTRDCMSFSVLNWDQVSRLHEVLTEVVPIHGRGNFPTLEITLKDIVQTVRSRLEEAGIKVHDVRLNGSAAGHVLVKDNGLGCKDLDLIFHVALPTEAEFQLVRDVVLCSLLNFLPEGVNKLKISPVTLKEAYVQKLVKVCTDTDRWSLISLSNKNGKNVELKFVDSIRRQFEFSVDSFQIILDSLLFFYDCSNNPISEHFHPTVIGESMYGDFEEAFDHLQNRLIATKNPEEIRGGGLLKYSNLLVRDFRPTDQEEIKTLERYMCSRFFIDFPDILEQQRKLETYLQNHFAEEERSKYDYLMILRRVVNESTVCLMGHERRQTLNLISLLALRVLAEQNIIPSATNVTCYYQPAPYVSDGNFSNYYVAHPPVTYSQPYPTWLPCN
inactive: [1] 0.044 | [2] 0.043 | [4] 0.011 | [5] 0.111 | [6] 0.142 | [7] -0.05 | [8] 0.174 | [9] 0.061 | [10] 0.055

TEX30 (UniProt Q5JUR7)
inactive: [2] -0.206 | [3] 0.073 | [4] 0.044 | [5] 0.031 | [6] -0.292 | [7] 0.045 | [8] 0.067 | [9] 0.059 | [10] -0.295

TM7SF3 (UniProt Q9NS93)
active: [2] -0.432 | [10] -0.343
inactive: [1] -0.01 | [4] -0.216 | [5] 0.007 | [7] -0.054 | [8] -0.003 | [9] 0.052

TK1 (UniProt K7ERV3)
inactive: [1] 0 | [3] 0.021 | [4] 0.182 | [5] 0.046 | [6] -0.029 | [7] 0.012 | [8] -0.041 | [10] 0.005

SLC8B1 (UniProt Q6J4K2)
active: [2] -0.793 | [10] -0.477
inactive: [4] 0.129 | [5] 0.196 | [6] -0.053 | [8] -0.073 | [9] 0.046

TCOF1 isoform 6 (UniProt Q13428)
inactive: [1] -0.07 | [2] 0.032 | [4] -0.025 | [7] -0.008 | [9] -0.068 | [10] -0.122

SMIM20 isoform 2 (UniProt Q8N5G0)
UniProt Q8N5G0, sequence (Q8N5G0 whole entry, looked up): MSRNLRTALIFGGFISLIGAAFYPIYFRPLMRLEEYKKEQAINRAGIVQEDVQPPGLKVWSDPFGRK
inactive: [1] -0.014 | [3] 0.126 | [4] 0.019 | [5] 0.086 | [6] 0.068 | [7] 0.069 | [8] -0.068 | [10] 0.089

SLC39A11 (UniProt Q8N1S5)
inactive: [1] 0.121 | [2] 0.109 | [4] -0.066 | [5] -0.085 | [6] 0.271 | [7] 0.116 | [8] -0.126 | [9] 0.009 | [10] 0.085

TBP (UniProt P20226)
inactive: [2] 0.048 | [3] -0.021 | [4] 0.303 | [5] -0.135 | [7] 0.072 | [8] -0.098 | [9] -0.023 | [10] -0.006

SYK (UniProt P43405)
inactive: [3] -0.093 | [4] 0.053 | [5] 0.13 | [7] 0.031 | [8] 0.405 | [9] 0.179 | [10] -0.216

SSBP4 (UniProt Q9BWG4)
inactive: [1] -0.054 | [2] -0.034 | [5] 0.255 | [6] -0.121 | [7] -0.014 | [8] 0.123 | [9] 0.103 | [10] 0.148

STK17B (UniProt O94768)
inactive: [2] -0.227 | [9] -0.085

SOX5 (UniProt P35711)
inactive: [1] 0.07 | [2] 0.046 | [4] 0.041 | [7] 0.045 | [9] 0.054 | [10] 0.004

SPIRE1 (UniProt Q08AE8)
inactive: [2] -0.105 | [3] -0.324 | [4] 0.087 | [6] 0.344 | [7] -0.052 | [9] 0.096 | [10] -0.073

SNRK (UniProt Q9NRH2)
inactive: [1] 0.008 | [2] -0.026 | [5] -0.162 | [8] -0.067 | [9] 0.001

SREBF1 isoform 4 (UniProt P36956)
inactive: [2] 0.106 | [3] 0.084 | [5] -0.083 | [8] 0.089 | [9] 0.098

SPIN4 (UniProt Q56A73)
inactive: [2] 0.108 | [9] -0.213

SLC46A1 (UniProt Q96NT5)
inactive: [4] -0.047 | [6] -0.006 | [7] 0.035

TMBIM1 (UniProt Q969X1)
UniProt Q969X1, sequence (Q969X1 whole entry, looked up): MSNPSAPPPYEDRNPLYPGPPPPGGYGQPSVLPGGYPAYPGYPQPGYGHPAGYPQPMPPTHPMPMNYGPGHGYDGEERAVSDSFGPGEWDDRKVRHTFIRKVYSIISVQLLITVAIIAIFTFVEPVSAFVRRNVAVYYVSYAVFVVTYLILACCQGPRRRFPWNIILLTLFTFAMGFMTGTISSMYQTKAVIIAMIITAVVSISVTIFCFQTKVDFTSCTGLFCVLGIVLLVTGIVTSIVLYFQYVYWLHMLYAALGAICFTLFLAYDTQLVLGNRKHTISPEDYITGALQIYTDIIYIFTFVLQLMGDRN
inactive: [1] -0.03 | [3] -0.043 | [4] 0.274 | [5] 0.042 | [6] -0.017 | [7] -0.154 | [8] -0.026 | [10] 0.303

SPAG9 isoform 4 (UniProt O60271)
inactive: [1] 0.144 | [2] -0.061 | [4] 0.123 | [7] 0.142 | [9] 0.042 | [10] -0.128
